HSP90 inh = blocks HSP90-mediated luciferase refolding in reticulocyte lysate; Rabbit reticulocyte lysate, luciferase refolding luminescence, 3 h; 290,000 tested, 0.91% active; inhibition, % at 5.6 µM;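 active = inhibition above the screen-wide mean plus 3 SD, computed separately per campaign, cut at about 16% in these data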;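 also: inhibitors lower the luminescence because luciferase stays unfolded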
SMARCA2 act = increases SMARCA2 function in MMTV reporter cells | MG213 cells, MMTV-luciferase reporter, dexamethasone, overnight | activation, % at 9.1 µM | 370,000 tested, 1% active; in the data active = activation above about 7.8%
AI-2 QS modul = Vibrio harveyi AI-2 quorum sensing modulation. Vibrio harveyi JMH597 AI-2 luminescence/OD600 ratio, 9 h; hits give low values; strain lacks LuxN and CqsS sensors; 0 = neutral-control median. activity change, % at 7.5 µM. 300,000 tested, 0.4% active. AID 2094; in the data active = activity change below about -75%, passing the limit was not always enough;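 also: luminescence divided by OD600 gain over 9 h not by final OD600 alone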
FXN GAA850 act = activators of GAA850 frataxin (FXN) promoter; HEK293 lucGAA850 FXN promoter luciferase reporter, 24 h; percent of 10 µM SAHA response; activation, % at 6 µM; 360,000 tested, 0.56% active; AID 540364;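 active = activation above the average of all compounds screened plus 3 SD, cutoff fixed separately per campaign, cut at about 7.5% in these data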
HSF1 inhib = HSF1 inhibition | activity change, negative = inhibition, % at 7.5 µM (by protocol) | AID 2098 | 300,000 tested, 0.77% active | NIH3T3-HGL HSE-luciferase, MG132-induced, luminescence 8 h; hits give low values;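 active = more than half of replicate wells show activity change below -50%, luminescence cut by over half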;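 also: luciferase reports HSF-1 transcriptional activity via heat shock element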
PG9 binder = PG9 antibody binding by small molecule. TR-FRET gp120-PG9 antibody binding. inhibition, % at 6.7 µM. 360,000 tested, 0.43% active; in the data active = inhibition above about 8.5%
SMARCA2 act conf = confirmation of SMARCA2 (BRM) function activators | shares compounds with SMARCA2 act | MG213 cells, MMTV-luciferase with dexamethasone, luminescence, overnight; MG213 cells expressing E1A, Rb sequestered; DMSO wells 0%, reference activator 100% | activation, % at 9.1 µM | 3,500 tested, 30% active;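 active = activation above its plate's cutoff, the mean activation of tested wells plus 3 SD, cut at about 7.9% in these data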
GAL4-VP16 Luc = activates GAL4-VP16 luciferase, flagging SMARCA2 activator hits; HEK293 GAL4-VP16 pG5luc reporter, luciferase luminescence; scaled: DMSO wells 0%, SAHA wells 100%; 3,500 tested, 41% active; shares compounds with SMARCA2 act; activation, % at 9.1 µM;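 active = activation above the solvent-only control well mean plus 3 SD, averaged across control plates, cut at about 5.2% in these data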
Each line names hits and unclear results; the compound was inactive in the other large screens (follow-up assays come after a bar, where shown). Most compounds without a hit are left out; they make up all but 3.4% or so of the library.

COc1ccc(C(=O)COC(=O)c2cccs2)cc1	SMARCA2 act 11 (no result: HSP90 inh, AI-2 QS modul, HSF1 inhib) | SMARCA2 act conf inactive | GAL4-VP16 Luc 10
CC1(C)CC(=O)C=C(Nc2ccccc2NC(=O)c2cc(F)ccc2F)C1	none (no result: HSP90 inh, AI-2 QS modul, FXN GAA850 act, HSF1 inhib, PG9 binder)
Cc1cc(Nc2ccc(Cl)c(C(F)(F)F)c2)cc(=O)n1-c1ccc(Cl)c(C(F)(F)F)c1	none (no result: HSP90 inh, AI-2 QS modul, FXN GAA850 act, HSF1 inhib)
CCN(CC)S(=O)(=O)c1cc(NC(=O)CN2C(=O)NC(C)(c3ccccc3)C2=O)ccc1C (configuration not stated)	none
O=C(CCSc1ccc(Cl)cc1)N1CCN(c2ncccn2)CC1	SMARCA2 act 9.3 | SMARCA2 act conf inactive | GAL4-VP16 Luc inactive
O=C(CNc1ccccc1)N/N=C/c1ccc2c(c1)OCO2	none
c1ccc(COc2cccc(-c3cc4nc(NCCc5ccncc5)ccn4n3)c2)cc1	none (no result: HSP90 inh, AI-2 QS modul, HSF1 inhib)
O=C(NNC(=O)c1ccccc1Cl)c1ccncc1	SMARCA2 act 8.7 | SMARCA2 act conf inactive | GAL4-VP16 Luc inactive
COc1cccc(-c2ccc3c(N)c(C(=O)NC4CC4)sc3n2)c1	SMARCA2 act 13 | SMARCA2 act conf inactive | GAL4-VP16 Luc 8.5
C/C(CC(=O)Nc1ccc2c(c1)OCCO2)=N\NC(=O)c1ccccc1F	SMARCA2 act 8.7 (no result: AI-2 QS modul) | SMARCA2 act conf inactive | GAL4-VP16 Luc inactive
CCC(NC(=O)Cn1c(-c2ccccc2)cc(C(C)=O)c1C)c1ccccc1 (configuration not stated)	none (no result: HSP90 inh, AI-2 QS modul, FXN GAA850 act, HSF1 inhib, PG9 binder)
O=C(O)CCc1ccc(-c2ccc(F)cc2)n1CC(=O)O	none
CC(Oc1ccc(C(=O)NCCc2ccccc2)cc1)C(=O)O (configuration not stated)	none
CSc1nc(SCCN(C)C)c2c3c(sc2n1)COC(C)(C)C3	SMARCA2 act 8.1 | SMARCA2 act conf inactive | GAL4-VP16 Luc inactive
Cc1cccc(C(=O)Nc2ccc3c(c2)C(=O)NC3=O)c1	none
C/C(CC(=O)Nc1cc(C)cc(C)c1)=N\NC(=O)c1ccccn1	SMARCA2 act 9.8 | SMARCA2 act conf inactive | GAL4-VP16 Luc inactive
COc1ccccc1NC(=O)OC1CC2CC1[C@H]1CCCCN1[C@H]2C (some centres not stated)	none (no result: HSP90 inh, AI-2 QS modul, FXN GAA850 act, HSF1 inhib, PG9 binder)
CC(=O)O[C@@H]1CCC[C@@]2(C(=O)Nc3ccccc32)[C@H]1NC(=O)C(C)C	none (no result: HSP90 inh, AI-2 QS modul, FXN GAA850 act, HSF1 inhib, PG9 binder)
Cn1c(C(=O)N2CCN(Cc3ccccc3)CC2)cc2c(=O)n(C)c3ccccc3c21	SMARCA2 act 8.9 | SMARCA2 act conf inactive | GAL4-VP16 Luc inactive
O=C(NN1CCOCC1)c1ccc(Cl)c([N+](=O)[O-])c1	SMARCA2 act 10.3 | SMARCA2 act conf inactive | GAL4-VP16 Luc inactive
O=c1[nH]c(C(F)(F)F)nc2c1nc1n2CCC1	none (no result: HSP90 inh, AI-2 QS modul, HSF1 inhib)
CCS(=O)(=O)Nc1cccc(-c2nc3cccnc3s2)c1	none
N=C1C(c2nc3ccccc3[nH]2)=C(O)CN1c1ccccc1	SMARCA2 act 8.2 | SMARCA2 act conf 9.0 | GAL4-VP16 Luc 7.4
C/C(=N\Nc1nc2ccccc2[nH]1)c1cc2ccccc2o1	none
Cc1nnc(N/N=C\c2ccc(-c3cccc(C(=O)O)c3)o2)n1N	SMARCA2 act 9.1 | SMARCA2 act conf inactive | GAL4-VP16 Luc inactive
O=C(Nc1ccc2c(c1)OCO2)N1CCN(Cc2ccco2)CC1	SMARCA2 act 11 | SMARCA2 act conf inactive | GAL4-VP16 Luc 12
Cn1cc(Br)c(C(=O)Nc2sc3c(c2C(N)=O)CCC3)n1	SMARCA2 act 8.7 | SMARCA2 act conf inactive | GAL4-VP16 Luc 6.7
CC1CCCCN1S(=O)(=O)c1ccc(S(=O)(=O)N2CCCC2)cc1 (configuration not stated)	SMARCA2 act 8.9 | SMARCA2 act conf inactive | GAL4-VP16 Luc inactive
O=C(CCn1c(=O)oc2ccccc21)NCc1ccc2c(c1)OCO2	none
CCCCc1c(-c2ccccc2OC)ncn1Cc1c(Cl)cccc1Cl	none (no result: HSP90 inh, AI-2 QS modul, FXN GAA850 act, HSF1 inhib)
COc1ccc(C(C)=O)cc1CSc1nc2ccccc2o1	none
COc1ccc(OCCCN2CCC(C(O)(c3ccccc3)c3ccccc3)CC2)cc1	none (no result: HSP90 inh, AI-2 QS modul, FXN GAA850 act, HSF1 inhib)
CCOC(=O)c1cccc(NC(=O)CN(C)S(=O)(=O)c2cc(OC)ccc2OC)c1	none (no result: HSP90 inh, AI-2 QS modul, FXN GAA850 act, HSF1 inhib, PG9 binder)
COCCNC(=O)C(=O)N/N=C/c1ccccc1C(F)(F)F	SMARCA2 act 11 | SMARCA2 act conf inactive | GAL4-VP16 Luc inactive
Cc1cccc(C)c1NC(=O)C1(C)CSCC(=O)N1CCc1c[nH]c2ccccc12 (configuration not stated)	none (no result: HSP90 inh, AI-2 QS modul, FXN GAA850 act, HSF1 inhib)
Cc1ccc(Cn2cc(CN3[C@H](C)COc4cc(Br)ccc4S3(=O)=O)nn2)cc1	none (no result: HSP90 inh, AI-2 QS modul, FXN GAA850 act, HSF1 inhib, PG9 binder)
COc1ccc2c(c1)[nH]c1c(=O)n(Cc3ccncc3)cnc12	SMARCA2 act 8.6 | SMARCA2 act conf inactive | GAL4-VP16 Luc inactive
Cc1nc(-c2ccccc2)nc2[nH]c(=O)n(-c3ccccc3)c(=O)c12	SMARCA2 act 11 | SMARCA2 act conf inactive | GAL4-VP16 Luc 6.3
N#CCCN(CCCN1CCOCC1)CN1C(=O)c2ccccc2C1=O	SMARCA2 act 8.1 (no result: HSP90 inh, AI-2 QS modul, HSF1 inhib) | SMARCA2 act conf inactive | GAL4-VP16 Luc inactive
c1ccc(OCc2nnc3sc(C4COc5ccccc5O4)nn23)cc1 (configuration not stated)	SMARCA2 act 9.2 | SMARCA2 act conf inactive | GAL4-VP16 Luc inactive
N#C/C(=C\C=C\c1ccccc1)c1nc(-c2ccc3c(c2)OCO3)cs1	SMARCA2 act 9.8 | SMARCA2 act conf inactive | GAL4-VP16 Luc inactive
CNC(=O)c1ncoc1-c1ccc(Cl)cc1	SMARCA2 act 8.1 | SMARCA2 act conf inactive | GAL4-VP16 Luc inactive
N/C(=N\OC(=O)CCc1ccccc1)c1ccc(Br)cc1	none
CC1(C(=O)NS(=O)(=O)Cc2ccccc2)CCN1C(=O)Cc1ccc(-c2ccccc2)cc1 (configuration not stated)	SMARCA2 act 8.3 (no result: HSP90 inh, AI-2 QS modul, HSF1 inhib) | SMARCA2 act conf inactive | GAL4-VP16 Luc inactive
COc1cccc(C(=O)NCC(=O)N/N=C/c2ccc3c(c2)OCO3)c1	SMARCA2 act 8.0 | SMARCA2 act conf inactive | GAL4-VP16 Luc inactive
CC1(C)NC(=O)N(CCCOc2ccccc2Br)C1=O	none
COCCNC(=O)COC(=O)/C=C/c1cnc2ccccc2n1	SMARCA2 act 12 | SMARCA2 act conf inactive | GAL4-VP16 Luc inactive

Assay outcomes from PubChem BioAssay.
